# Laboratory results: PubChem BioAssay AID588342 (National Center for Advancing Translational Sciences (NCATS), 2011)
# The whole screen tested about 360,000 compounds, of which about 25,000 (6.9%) were called active. Roughly 9% stayed inconclusive and do not appear here. Calls follow the shape of the dose curve; as a rule, active = well fitted inhibition curve with a large enough effect; inconclusive = small, poorly fitted or top-dose-only effect; inactive = flat fitted curve, though single readings scatter. This excerpt belongs to a sample that is enriched for actives.
# Molecular target: Luciferin 4-monooxygenase (Photinus pyralis) (UniProt P08659)
# Test: qHTS profiling assay for firefly luciferase inhibitor/activator using purifed enzyme and Km concentrations of substrates (counterscreen for miR-21 project); also: nearly all actives have a fitted effect of over 55% in size;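 as to activity change, negative = inhibition: plate controls were vehicle for no effect and reference inhibitor for full effect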
# Details: purified FLuc, luminescence inhibition; series mostly up to 57.5 µM; activity change, negative = inhibition: at the top concentration
# Procedure, shortened: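 Purified P. pyralis luciferase (10nM final) with 10uM D-luciferin and 10uM ATP (Km levels) in 50mM Tris acetate pH 7.5, 10mM Mg acetate, 0.01% Tween-20, 0.05% BSA; qHTS 6-point titration, ~60 µM downward; luminescence read.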
# Potency is read from the fitted curve at half-maximal effect.
# Chain of Luciferin 4-monooxygenase (Photinus pyralis) (P08659 whole entry, looked up): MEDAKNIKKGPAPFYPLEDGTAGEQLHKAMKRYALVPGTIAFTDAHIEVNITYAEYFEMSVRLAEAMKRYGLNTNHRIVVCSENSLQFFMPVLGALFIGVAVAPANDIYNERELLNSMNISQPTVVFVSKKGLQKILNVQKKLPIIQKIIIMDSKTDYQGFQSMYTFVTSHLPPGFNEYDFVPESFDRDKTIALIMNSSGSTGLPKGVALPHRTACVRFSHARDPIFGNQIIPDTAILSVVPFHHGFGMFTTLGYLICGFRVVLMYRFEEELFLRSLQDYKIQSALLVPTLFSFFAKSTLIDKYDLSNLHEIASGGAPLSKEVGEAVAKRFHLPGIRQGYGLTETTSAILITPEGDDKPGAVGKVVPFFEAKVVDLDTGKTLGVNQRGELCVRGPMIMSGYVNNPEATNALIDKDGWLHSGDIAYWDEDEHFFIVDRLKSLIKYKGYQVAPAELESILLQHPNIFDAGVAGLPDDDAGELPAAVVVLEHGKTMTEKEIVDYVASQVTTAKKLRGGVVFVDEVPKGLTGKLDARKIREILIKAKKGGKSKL
SMILES,"activity change, negative = inhibition",Potency
Cc1nc2sc(C(=O)c3ccccc3)c(N)c2c2c1CCCC2,–,10.7 µM (active)
Cc1ccc(C2=N/C(=C\c3ccc(OS(=O)(=O)c4ccc(C)cc4)cc3)C(=O)O2)cc1,-0.259% (inactive),–
O=C(Cn1cnc([N+](=O)[O-])n1)NCCc1ccccc1,6.43% (inactive),–
COc1cc2cc(C(=O)N/N=C/c3cccc(OC)c3OC)[nH]c2cc1OC,–,16.9 µM (active)
CCn1c(SCC(=O)NC2CCCC2)nnc1-c1ccoc1C,0.285% (inactive),–
Cc1ccc(S(=O)(=O)NCC(=O)Nc2ccc3c(c2)OCCO3)cc1,-1.09% (inactive),–
Cc1n[nH]c(=O)nc1N/N=C/c1cccs1,-11.1% (inactive),–
O=C(Nc1ccc(S(=O)(=O)Nc2nccs2)cc1)c1cc(-c2ccncc2)nc2ccccc12,-10.6% (inactive),–
CCOC(=O)c1c(CNCc2ccccc2F)c2sc(C)cc2n1C,-1.74% (inactive),–
Cc1ccnc(NC(=O)CCNS(=O)(=O)c2ccc(C)c(C)c2)c1,–,4.78 µM (active)
CCOc1ccc(NC(=O)c2ncoc2-c2ccco2)cc1,–,7.57 µM (active)
Cc1ccc(S(=O)(=O)N(C)C)cc1NC(=O)c1ccccc1Br,-3.56% (inactive),–
Cc1cccc(-n2ccnc2SCC(=O)Nc2cc(C(F)(F)F)ccc2Cl)c1,-5.71% (inactive),–
O=C(CSCc1cnn(-c2ccccc2)c1-n1cccc1)NCc1ccc(Cl)cc1,-4.45% (inactive),–
CCCCCn1c(CCCNC(=O)c2ccccc2OC)nc2ccccc21,4.7% (inactive),–
COC(=O)C1(C)NC(c2ccc(F)cc2)C2C(=O)N(c3ccccc3)C(=O)C21 (stereo not drawn),-0.999% (inactive),–
Cc1ccc(NS(=O)(=O)c2ccc3c(c2)CC(=O)N3)cc1Cl,-14.3% (inactive),–
CCOc1ccc(CNCc2c(C(=O)O)c(C)n(Cc3cccc(OC)c3)c2C)cc1OC,-5.96% (inactive),–
CCN(CC)C(CNC(=O)CSc1nnnn1-c1cccc(F)c1)c1ccco1 (stereo not drawn),-1.72% (inactive),–
Cc1ccc(C(=O)Cn2cccn2)cc1,2.73% (inactive),–
O=C(Nc1ccccc1C(=O)N1CCCCC1)c1ccco1,2.11% (inactive),–
CC(=O)Cn1ncc(N2CCOCC2)c(Br)c1=O,-1.76% (inactive),–
CCOc1ccc(NC(=O)c2ccccc2NS(C)(=O)=O)cc1,–,10.7 µM (active)
Cc1ccc(-c2noc(-c3nnn(-c4cccc(C(F)(F)F)c4)c3N)n2)cc1,0.761% (inactive),–
COc1cccc2cc(-c3nc(Cl)c4c5c(sc4n3)CC(C)CC5)c(=O)oc12 (stereo not drawn),-13.3% (inactive),–

SMILES,"activity change, negative = inhibition",Potency
COc1ccc(-c2cn3c(C)c(C(=O)Nc4cc(C)cc(C)c4)sc3n2)cc1,-3.09% (inactive),–
COc1ccccc1C(=O)Nc1ccc(OCc2nnc3c4ccccc4c(C)nn23)cc1,–,4.26 µM (active)
CSc1ncc(Cl)c(C(=O)Nc2ccc(S(=O)(=O)N3CCCC(C)C3)cc2)n1 (stereo not drawn),5.6% (inactive),–
O=C(CCN1C(=O)c2ccccc2C1=O)NCCCn1ccnc1,0.843% (inactive),–
CCOC(=O)C1=C(N)N2C(=O)C(C)SC2=C(C(=O)OCC)C1c1cc(OC)c(OC)c(OC)c1 (stereo not drawn),-0.321% (inactive),–
Cc1ccc(-c2noc(CSc3nnnn3-c3ccccc3)n2)cc1,-3.75% (inactive),–
Fc1ccc(-c2nc(Nc3cccc(Cl)c3)nc3c2COc2ccccc2-3)cc1,-14.4% (inactive),–
COc1ccc(Cl)cc1NC(=O)C(C)Sc1nc2c(c(=O)[nH]1)CCCC2 (stereo not drawn),-5.09% (inactive),–
CCCCOc1ccc(-c2nnc(-c3ccco3)o2)cc1,–,2.39 µM (active)
COc1ccccc1C(=O)NC(CCSC)C(=O)N1CCN(C(C)=O)CC1 (stereo not drawn),-0.351% (inactive),–
Fc1ccc(/C=N/Nc2nc(-c3cccnc3)nc3ccccc23)cc1,–,2.13 µM (active)
CCOc1cc(-c2nnc(SCC(=O)NC3CCCC3)nc2-c2ccc(OC)c(OCC)c2)ccc1OC,-2.08% (inactive),–
CC(Sc1nncn1C)C(=O)Nc1ccccc1-c1ccccc1 (stereo not drawn),1.84% (inactive),–
CN(CCOc1ccccc1)C(=O)c1cc(COc2c(F)cccc2F)on1,-13.6% (inactive),–
Fc1ccc(COc2ccc(-c3nnco3)cc2)cc1,–,13.5 µM (active)
Nc1c(C(=O)NCc2ccccc2)sc2nc3c(cc12)C(=O)CCC3,2.35% (inactive),–
CCCCNC(=O)c1cc(-c2ccc(Cl)c(Cl)c2)on1,2.84% (inactive),–
CC(C)Cn1c(=O)c2ccccc2n2c(-c3cccc(Cl)c3)nnc12,-7.72% (inactive),–
N#Cc1ccc(OCC(=O)NC(=O)NC2CCS(=O)(=O)C2)cc1 (stereo not drawn),-1.14% (inactive),–
CCc1nn(CC(=O)N2CCN(c3cccc(C(F)(F)F)c3)CC2)c(=O)c2cc3occc3n12,-1.64% (inactive),–
CCOC(=O)c1c(NC(=O)c2ccc(S(=O)(=O)N3CCCC(C)C3)cc2)sc2c1CCN(C(C)C)C2 (stereo not drawn),-1.35% (inactive),–
O=C(CSC(=S)N1CCCCC1)c1c(F)cccc1F,–,2.13 µM (active)
Cc1cccc(NC(=O)Nc2ccc3c(c2)OCO3)n1,–,2.69 µM (active)
CCc1ccc(N2C(=O)CN(S(=O)(=O)CC)CC2(C)C(=O)NC2CCCCC2)cc1 (stereo not drawn),-6.49% (inactive),–
Cc1ccc(N2CC(NC(=O)Cc3cccs3)CC2=O)cc1 (stereo not drawn),-1.84% (inactive),–

SMILES,"activity change, negative = inhibition",Potency
COc1cccc(C(=O)NCC(=O)OCc2cc(=O)n3ccsc3n2)c1,-3.98% (inactive),–
CC(=O)c1ccc(N2CCN(C3C(=O)c4ccccc4N3C(C)=O)CC2)cc1 (stereo not drawn),-11.4% (inactive),–
CC(=O)Nc1ccc(NC(=O)CSc2nnc(C3CC3)n2-c2ccccc2)cc1,1.21% (inactive),–
CCc1ccc(C2CC(=O)c3c([nH]c(C(=O)OCc4ccc(C)cc4)c3C)C2)cc1 (stereo not drawn),0.719% (inactive),–
COc1ccc(CCNC(=O)CCCn2c(=O)c3ccccc3n(Cc3ccc(F)cc3Cl)c2=O)cc1OC,1.56% (inactive),–
O=C(NC(=O)N1CCOCC1)c1ccccc1,-2.28% (inactive),–
Cc1ccc(Cn2cc(CCC(=O)NCc3ccc(OC(C)C)cc3)c3ccccc32)cc1,3.04% (inactive),–
Cc1c(Cl)cccc1NC(=O)N1CCN(C(=O)c2nsc3ccccc23)CC1,–,inactive
CC(C)(C)NC(=O)CSc1nc(-c2ccc(F)cc2)cc(C(F)(F)F)n1,2.93% (inactive),–
O=C(Cc1nn[nH]n1)NCCC1=CCCCC1,-0.697% (inactive),–
CCN(C(=O)CSc1nc(N)cc(=O)[nH]1)C1CCS(=O)(=O)C1 (stereo not drawn),-2.15% (inactive),–
CN1C(C(=O)NCc2ccco2)CC2Cn3c(nc4ccccc43)C21 (stereo not drawn),-5.4% (inactive),–
O=C(NCc1cccnc1)c1cn(-c2ccccc2)nc1-c1cccs1,–,6.01 µM (active)
Cc1cc(C)cc(OCC(=O)NNC(=O)CCN2C(=O)c3ccccc3C2=O)c1,1.62% (inactive),–
CCC(NC(=O)c1ccccc1NC(=O)c1ccccc1)C(=O)NNC(=O)CSc1nc2ccccc2o1 (stereo not drawn),-17.4% (inactive),–
Cc1cccc(NC(=O)Cn2cc(S(=O)(=O)Cc3ccccc3Cl)c3ccccc32)c1,-16.8% (inactive),–
Cc1ccc2[nH]c(=O)c(CC(=O)O)c(-c3ccccc3)c2c1,-8.3% (inactive),–
O=C(NNC(=O)C1CCC1)c1ccccc1,0.634% (inactive),–
C=CCSc1nsc(NC(=O)Nc2cccc(C(C)=O)c2)n1,–,15.1 µM (active)
O=C(Nc1ccccc1)Nc1nc2ccccc2s1,–,0.849 µM (active)
COc1ccccc1CNC(=O)C(=O)NCC(c1cccs1)S(=O)(=O)c1cccs1 (stereo not drawn),-10.2% (inactive),–
O=C(CCCN=C1NS(=O)(=O)c2ccccc21)OCC(=O)c1ccc(F)c(F)c1,0.261% (inactive),–
Cc1cccc(C(=O)c2cccc(C)c2)c1,-15.9% (inactive),–
